Screens from PubChem.
Rab9 prom act – activators of Rab9 promoter. Huh7 Rab9 promoter-luciferase reporter, luminescence, 24 h. Potency, µM (highest dose often 9.22 µM), for inactives: at the top dose activation, negative = inhibition, most hits filed as activators. 320,000 compounds, 2.8% hits. AID 485297; further: % of control where 0% means no effect; nearly all actives have a fitted effect of over 60% in size
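Steps: seed 1500 Huh7 Rab9-luc cells per well, rest 2 h at 37 °C; add compound in DMSO; incubate 24 h; add luciferase reagent, 10 min ambient; read luminescence.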
SMN2 splice up – SMN2 splice variant enhancement; AID 1458; 210,000 compounds, 2.8% hits; HEK293 SMN2-luciferase splicing reporter, luminescence, 30-36 h; Potency, µM (series often up to 46.1 µM), for the others: at the highest dose activity change, positive = activation, hits mostly activators; further: % of control where 0% means no effect; nearly all actives have a fitted effect of over 55% in size
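HEK293 cells carry an SMN2 […]–luciferase reporter in which exon 7 inclusion puts luciferase in frame. Cells were plated 10-12 h before compound addition, then incubated 30-36 h at 37C. ONE-Glo luminescence was read; sodium butyrate at 4.5 mM final served as control.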
NPC1 promoter act – activators of NPC1 promoter. 320,000 compounds, 2.4% hits. Potency, µM (series often up to 9.22 µM), for inactives: top-dose activation, usual class: activators. Huh7 NPC1 promoter luciferase reporter, 24 h; further: % of control where 0% means no effect; nearly all actives have a fitted effect of over 60% in size
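Compounds in DMSO were transferred onto Huh7 NPC1-luciferase reporter cells pre-incubated 2 h; after 24 h at 37 °C, Amplite reagent was dispensed and luminescence recorded 10 min later.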
FLuc counter – inhibits or activates purified firefly luciferase, miR-21 counter-screen. purified FLuc, Km substrates, luminescence inhibition. Potency, µM (titrated, usually from 57.5 µM), inactives show top-dose activity change, negative = inhibition, hits mostly inhibitors. P08659. 360,000 compounds, 6.9% hits;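 further: plate controls were vehicle for no effect and reference inhibitor for full effect; nearly all actives have a fitted effect of over 55% in size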
Target sequence (P08659 whole entry, looked up): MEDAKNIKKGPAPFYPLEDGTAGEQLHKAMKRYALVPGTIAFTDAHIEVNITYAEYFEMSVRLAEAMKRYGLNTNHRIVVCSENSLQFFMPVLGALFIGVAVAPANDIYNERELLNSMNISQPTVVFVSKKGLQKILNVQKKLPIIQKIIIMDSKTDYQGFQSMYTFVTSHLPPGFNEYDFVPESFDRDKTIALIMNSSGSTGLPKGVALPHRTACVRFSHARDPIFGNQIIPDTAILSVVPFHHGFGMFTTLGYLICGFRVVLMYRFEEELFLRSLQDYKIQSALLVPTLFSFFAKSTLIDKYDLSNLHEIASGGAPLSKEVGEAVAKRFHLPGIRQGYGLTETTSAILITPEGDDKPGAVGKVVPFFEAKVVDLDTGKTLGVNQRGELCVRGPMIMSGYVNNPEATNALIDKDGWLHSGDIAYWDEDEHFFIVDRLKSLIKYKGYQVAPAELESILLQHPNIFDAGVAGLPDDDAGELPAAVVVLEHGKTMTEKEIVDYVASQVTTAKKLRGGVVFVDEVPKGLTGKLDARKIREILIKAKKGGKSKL
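Purified P. pyralis luciferase, 10 nM final, with Km-level 10 uM D-luciferin and 10 uM ATP in 50 mM Tris acetate pH 7.5, 10 mM Mg acetate, 0.01% Tween-20, 0.05% BSA; 6-point qHTS titration about 60 µM downward; luminescence read.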
ELG1 genotoxic – inducers of genotoxicity in HEK293T ELG1-luciferase cells; Potency, µM (doses to about 46 µM), inactives show at the highest dose activity change, positive = activation, most hits filed as activators; HEK293T ELG1-luciferase reporter, luminescence, 16 h; 330,000 compounds, 1.3% hits; AID 504466; further: % of control where 0% means no effect; nearly all actives have a fitted effect of over 60% in size
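Screening used a luciferase reporter fused to human ELG1 in HEK293T cells. Luminescence was read on a CCD plate imager after 16 hr exposure and 30 min ONE-Glo incubation.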
Starred values were filed as active, the others as inactive; ? = inconclusive; / = no result given; [ ] = another dose, or the depositor's remark. In the library only some 7.5% were active in any assay of this set; here they are far more common. The call rests on the fitted dose curve; in most records, active means well fitted curve in the direction sought with a large enough effect; inconclusive means small, poorly fitted or top-dose-only effect, or another doubt; inactive means no such curve, though single readings can be large; an effect the other way counts as inactive or inconclusive. Potency means the concentration at half of the fitted maximal effect.

SMILES	Rab9 prom act	SMN2 splice up	NPC1 promoter act	FLuc counter	ELG1 genotoxic
CCc1ccc2nc(N3CCC(C(=O)O)CC3)sc2c1	/	?	/	0.213µM*	/
O=C1N/C(=N\N=C\c2ccccn2)SC1Cc1cccc(SC(F)F)c1 (stereo not given)	-10.3%	-81.0%	-1.1%	15.1µM*	9.7%
Nc1nnc(SCc2ccccc2Cl)s1	/	-0.8%	/	?	/
Cc1cc(C(=O)N/N=C/c2cccc([N+](=O)[O-])c2O)n[nH]1	-5.9%	-13.2%	1.6%	15.1µM*	-2.9%
CCN(CC)c1nc2ccccc2nc1C(=O)Nc1ccc(C(C)=O)cc1	/	/	/	-2.0%	/
Cc1ccc(SCC(=O)OCC(=O)NCCC2=CCCCC2)cc1	-1.0%	/	-0.5%	0.8%	1.9%
CCOCC(=O)N1CCc2ccccc21	2.9%	25.3%	-3.1%	1.4%	-5.7%
COc1ccc(/C=N\n2nnc3ccccc32)cc1	0.224µM*	0.794µM*	0.316µM*	0.19µM*	?
Cc1nc2cc(NC(=O)Nc3cccc4ccccc34)ccc2n1C	0.891µM*	3.98µM*	3.16µM*	0.953µM*	?
COc1ccc2nc(NC(=O)c3sc4nc(C)cc(C)c4c3N)sc2c1	?	/	?	0.12µM*	?
O=C(O)c1ccccc1NC(c1ccccc1)c1ccc(Cl)cc1 (stereo not given)	-0.2%	/	-0.9%	-0.6%	-0.7%
CCCNC(=O)COC(=O)c1cc(-c2ccc(OC)cc2)nc2ccccc12	16.5%	3.4%	11.5%	?	6.1%
COc1ccc2c(c1)c(=O)c(C(=O)c1ccc(F)cc1)cn2CC(=O)Nc1ccc2c(c1)OCCO2	/	7.3%	/	5.8%	/
Cc1nn(-c2ccccc2)c(C)c1/C=N/Nc1nc2ccccc2[nH]1	0.501µM*	3.16µM*	0.708µM*	0.849µM*	5.17µM*
N/C(=N\OC(=O)Cc1ccc(Cl)cc1)c1cccnc1	-3.7%	-19.5%	0.1%	?	1.5%
Cc1ccc(Cl)cc1	/	-7.7%	/	/	/
O=C(O)/C=C/C(=O)NC1CCC(CC2CCC(NC(=O)/C=C/C(=O)O)CC2)CC1 (stereo not given)	-5.7%	/	-3.1%	-1.0%	-0.1%
CCCCNc1c(-c2ccc(-c3cccc(Cl)c3)cc2)nc2ccccn12	3.98µM*	/	?	10.7µM*	-0.5%
N#CCc1c(C#N)c(N)nc(Nc2ccccc2)c1C#N	-9.7%	/	-3.4%	-1.4%	5.3%
COc1ccccc1NC(=O)Nc1ccccc1C(N)=O	0.7%	-0.7%	5.2%	-17.9%	3.4%
COCCNC(=O)COC(=O)c1cc(-c2ccc(OC)cc2)nc2ccccc12	14.3%	?	12.6%	10.7µM*	2.2%
O=C(COC(=O)c1ccccc1Nc1ccccc1)c1ccccc1	4.4%	10.5%	-2.4%	13.5µM*	1.8%
COc1cc(OC)cc(C(=O)N[C@H](C(=O)Nc2nc3ccc(S(C)(=O)=O)cc3s2)C(C)C)c1	13.4%	12.2%	-2.3%	?	0.1%
Cc1cccc(C(=O)O/N=C(\N)c2ccccn2)c1	3.98µM*	/	1.58µM*	0.269µM*	2.59µM*
Cc1ccc2c(COC(=O)c3c(C)noc3C)cc(=O)oc2c1	5.0%	-24.7%	-21.6%	?	2.9%
SMILES	Rab9 prom act	SMN2 splice up	NPC1 promoter act	FLuc counter	ELG1 genotoxic
COc1ccc(NC(=O)CCc2c(C)nn(-c3ccc(N4CCCC4)nn3)c2C)cc1Cl	/	/	/	21.3µM*	/
COc1ccc2oc(C(=O)Nc3cccc(S(=O)(=O)N4CCOCC4)c3)c(C)c2c1	0.9%	/	1.8%	6.01µM*	-5.5%
COc1ccc(OC)c(-c2cc(C(=O)N3CCOCC3)no2)c1	-3.6%	/	0.5%	-3.7%	0.0%
O=C(Nc1ccncc1)c1cc(S(=O)(=O)N2CCCC2)ccc1Cl	/	/	/	/	-5.3%
CCOC(=O)c1ccc(NC(=S)NC(=O)COc2ccccc2)cc1	-10.2%	4.6%	-6.2%	0.7%	2.1%
O=C(N/N=C/c1ccc(F)c(F)c1)c1cccc(S(=O)(=O)N2CCCCC2)c1	-1.8%	/	-4.5%	6.5%	0.6%
CCOc1cccc(C(=O)Nc2cc(C)ccc2NC(=O)c2ccco2)c1	4.2%	/	0.9%	-1.1%	-3.1%
Cc1sc(NC(=O)CN2CCOCC2)c(C#N)c1C	-2.2%	/	-3.6%	5.3%	3.4%
COc1cc(C)ccc1OCc1cc(C(=O)N(C)CCCN2CCOCC2)no1	2.51µM*	/	2.82µM*	12µM*	18.3µM*
COc1ccc(-c2nc(CSCC(=O)N3CCN(c4ccccc4)CC3)c(C)o2)cc1	/	-8.6%	/	-17.6%	/
Cc1nc(-c2cccnc2)sc1C(=O)N/N=C/c1ccccc1Cl	1.0%	/	-1.4%	-6.0%	2.3%
COC(=O)c1sccc1NC(=O)Nc1ccc(C)cc1C	6.7%	/	5.3%	-17.8%	10.1%
O=C(N/N=C/c1ccco1)c1cc2ccccc2o1	19.0%	/	15.4%	16.9µM*	11.5%
COc1cccc(-c2cc(C(=O)N3CCN(c4ncccn4)CC3)c3ccccc3n2)c1	1.7%	35.5µM*	11.2%	?	-13.3%
CCOC(=O)Cc1csc(NC(=O)c2cc3c(s2)CCCC3)n1	0.562µM*	-1.5%	1.41µM*	1.35µM*	?
Cc1cc(CN(C)C(=O)c2cc(COc3ccc(F)cc3Cl)on2)n[nH]1	?	/	23.8%	16.9µM*	?
Nc1ccc(NC(=O)NC2CCCCC2)cc1	?	/	24.0%	?	?
NCCS(=O)(=O)O	4.7%[46.1 µM]	16.9%	2.9%[46.1 µM]	/	/
CCOc1cc(/C=N/Nc2ncnc(Cl)c2N)ccc1O	22.2%	23.0%	16.1%	10.7µM*	?
O=C(Nc1cccc(C(F)(F)F)c1)c1ccco1	-5.7%	26.3%	2.0%	-18.5%	4.2%
Cc1ccc(C(=O)O)cc1NC(=S)NC(=O)Cc1ccccc1	-1.0%	17.0%	-2.1%	-6.1%	3.3%
CC(=O)Nc1ccc(Nc2cc(C)nc3c(-c4ccccc4)cnn23)cc1	?	-32.6%	?	5.36µM*	1.46µM*
COc1ccc(O)c(/C=N/NC(=S)Nc2cccc(S(=O)(=O)N(C)C)c2)c1	-24.4%	-58.9%	-12.1%	10.7µM*	10.8%
COc1ccc2[nH]c3nc(SC(C)C)nnc3c2c1	0.794µM*	?	0.708µM*	0.338µM*	7.6%
CCN(CC)CCn1c2ccccc2c2nc3ccc([N+](=O)[O-])cc3cc21	-1.4%	/	-6.2%	?	23.1µM*
COc1ccc(Nc2ncnc3c2c(C)c(C)n3CCO)cc1	1.58µM*	/	1µM*	5.36µM*	8.2µM*
